High-throughput results deposited in PubChem by National Center for Advancing Translational Sciences (NCATS).
KDM4E inh: blocks human JMJD2E demethylase activity | JMJD2E catalytic domain, FDH-coupled NADH fluorescence (FDH is formaldehyde dehydrogenase) | Potency, µM (doses to about 57.1 µM), without a hit: top-dose activity change, negative = inhibition, hits mostly inhibitors | 230,000 tested, 1.6% active | AID 2147; active means well fitted inhibition curve with a large enough effect, not every such curve was filed as active; inconclusive means small, poorly fitted or top-dose-only effect, or another doubt; inactive means no such curve, though single readings can be large or run the other way;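 further: 0% = wells with enzyme and -100% = buffer wells without enzyme; nearly all actives have a fitted effect of over 50% in size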
Target sequence (B2RXH2 1-337 limits assumed): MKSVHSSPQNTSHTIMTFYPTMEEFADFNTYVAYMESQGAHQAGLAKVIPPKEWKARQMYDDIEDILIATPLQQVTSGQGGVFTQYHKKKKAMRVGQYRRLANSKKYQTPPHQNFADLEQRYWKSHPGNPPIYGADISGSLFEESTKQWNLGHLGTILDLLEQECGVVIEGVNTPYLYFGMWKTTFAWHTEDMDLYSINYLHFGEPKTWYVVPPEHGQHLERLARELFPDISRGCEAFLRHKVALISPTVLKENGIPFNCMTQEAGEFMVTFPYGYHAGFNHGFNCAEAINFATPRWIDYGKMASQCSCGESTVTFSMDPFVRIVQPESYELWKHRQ
GCN5L2 inh: blocks human GCN5L2 histone acetyltransferase; Q92830; GCN5L2 HAT assay, ThioGlo1 CoA-SH fluorescence; Potency, µM (titrated, usually from 58.9 µM), inactives show top-dose activity change, negative = inhibition, usual class: inhibitors; 390,000 tested, 0.21% active; further: on the % scale 0 is the no-effect control and ±100 the full control effect
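ThioGlo1-coupled HAT assay: 20nM GCN5L2, 70uM acetyl-CoA, 75uM H3(1-25) peptide, pH 7.5. Fluorescence read at 340/540nm at start and after 20 min at room temperature.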
IMPase Li inh: membrane-permeable IMPase blocker, potentiated with lithium; Potency, µM (titrated, usually from 59.4 µM), inactives show top-dose activity, negative = IMPase inhibition, most hits filed as inhibitors; CHO-M1 cells, IP1 TR-FRET (IP-One), carbachol + lithium; AID 1457; 210,000 tested, 0.35% active;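 further: IP1 builds up when IMPase is blocked and the TR-FRET signal falls; plate controls were basal vehicle for no effect and high inhibitor control for full effect; nearly all actives have a fitted effect of over 50% in size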
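IP1 accumulation measured by competitive TR-FRET in lysed CHO-M1 cells after 30 min compound exposure at 37C, with a small lithium addition to potentiate weak responses. Hill-equation AC50 from ratio and donor-channel data.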
Sfp PPTase inh: blocks B. subtilis Sfp PPTase activity; 310,000 tested, 3.5% active; Biochemical Sfp PPTase activity, qHTS; Q9F4F7; Potency, µM, for inactives: largest response in the series, negative = inhibition, usual class: inhibitors;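 further: the enzyme is Sfp with the accession as filed and its product quenches rhodamine fluorescence; 0% = enzyme reaction without inhibitor and -100% = no enzyme wells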
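Fluorescence-quenching assay with 15 nM Sfp, 5 uM rhodamine-CoA and 12.5 uM BHQ-2-labelled ybbR peptide in pH 7.6 Hepes/MgCl2 buffer. Enzyme was pre-incubated with compound for 15 min at room temperature. Rate was taken from the 30-min fluorescence change (525/598 nm).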
NPSR antag: neuropeptide S receptor (human) antagonism, cAMP. Q6W5P4. CHO-NPSR cells, cAMP TR-FRET, antagonist mode. 220,000 tested, 1% active. Potency, µM (series often up to 38.3 µM), inactives show top-dose activity change, negative = inhibition, hits mostly inhibitors; further: on the % scale 0 is the no-effect control and ±100 the full control effect; nearly all actives have a fitted effect of over 50% in size
Target sequence (Q6W5P4 whole entry, looked up): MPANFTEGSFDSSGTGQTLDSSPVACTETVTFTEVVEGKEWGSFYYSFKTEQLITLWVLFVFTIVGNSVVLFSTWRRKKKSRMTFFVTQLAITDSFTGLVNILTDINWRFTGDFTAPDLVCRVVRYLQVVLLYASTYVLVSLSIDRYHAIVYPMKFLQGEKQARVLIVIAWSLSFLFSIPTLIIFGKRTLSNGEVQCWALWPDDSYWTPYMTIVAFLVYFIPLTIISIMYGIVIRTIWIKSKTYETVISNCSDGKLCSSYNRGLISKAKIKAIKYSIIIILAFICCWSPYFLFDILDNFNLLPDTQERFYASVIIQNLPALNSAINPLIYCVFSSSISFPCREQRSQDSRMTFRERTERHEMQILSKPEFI
Epigenetic reg: epigenetic control regulation, reporter derepression. 280,000 tested, 0.2% active. murine LDR cells, GFP reporter derepression, 30 h. Potency, µM (series often up to 53.9 µM), inactives show at the highest dose GFP activation, usual class: activators; further: % of control where 0% means no effect; nearly all actives have a fitted effect of over 60% in size
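Reporter derepression read as number of fluorescent GFP-positive objects, 20-120 um in size, counted by laser-scanning cytometer. Mouse LDR line with an epigenetically silenced CMV-GFP locus; compound incubation 30 h, 37 C.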
The depositor's hits bear a star; ? = inconclusive; . = no result shown; [ ] = another dose, or the depositor's remark. Compounds with a hit are over-represented: about 3.6% of the library has one in this group of screens. Unless noted, the call rests on the fitted dose curve; in most records, active means well fitted curve in the direction sought with a large enough effect; inconclusive means small, poorly fitted or top-dose-only effect, or another doubt; inactive means no such curve, though single readings can be large; an effect the other way counts as inactive or inconclusive. Potency means the concentration at half of the fitted maximal effect.

SMILES | KDM4E inh | GCN5L2 inh | IMPase Li inh | Sfp PPTase inh | NPSR antag | Epigenetic reg
CCn1c(-c2cc3c(C(F)(F)F)nn(C)c3s2)n[nH]c1=S | ? | 3% | -3%[38.3 µM] | 71µM* | -11%[46.1 µM] | -2%
C1=C(CCNc2ncnc3c2[nH]c2ccccc23)CCCC1 | ? | -4% | 21% | 56µM* | -29% | -1%
NC(=O)CSc1nnc(-c2ccco2)n1-c1ccccc1 | . | -17% | . | 7% | . | .
COC(=O)N1[C@H](C)C=C[C@]1(Cc1ccccc1)C(=O)NCc1ccc(C)o1 | -26% | . | 9% | 45µM* | . | 0%
c1ccc2c(c1)C(=Nn1cnnc1)c1ccccc1-2 | -4% | -20% | 23%[38.3 µM] | 9% | -3%[46.1 µM] | 2%
CCOC(=O)C1CCCN(C2CC(=O)N(c3ccccc3)C2=O)C1 (stereo unspecified) | 3% | 2% | 8% | 1% | 10% | -1%
O=[N+]([O-])c1ccc(SCCc2ccncc2)cc1 | 4% | -15% | . | 50µM* | 11% | -1%
COCCCNC(=O)c1cc2n(n1)CCCN(Cc1ccc(C)cc1)C2=O | . | -2% | . | . | . | -3%
COc1ccc2nc3oc(C(=O)N4CCN(c5cccc(C(F)(F)F)c5)CC4)cc3cc2c1 | ? | -5% | 22%[38.3 µM] | ? | 0%[46.1 µM] | 0%
COc1cccc(NC(=O)c2sc3nc(C)c(C(=O)Nc4ccc(C)cc4C)c(-c4cccs4)c3c2N)c1 | . | 18µM* | . | . | . | 1%
Cc1ccc(S(=O)(=O)Nc2c(Cl)c(Cl)c(O)c3ccccc23)cc1 | . | ? | . | 45µM* | . | .
Cc1cc(/C=N/NC(=O)C(O)(c2ccccc2)c2ccccc2)c(C)n1-c1cccc(C(=O)O)c1 | ? | -20% | . | 40µM* | -1% | -5%
Clc1ccc(Sc2cc(Cl)c(Cl)cc2Cl)cc1 | . | 39% | . | -15% | . | .
Nc1c(C(=O)C2CC2)sc2nc(-c3ccccc3)cc(C(F)(F)F)c12 | -8% | 1% | 13µM* | -16% | 24%[46.1 µM] | 5%
Cc1ccc(S(=O)(=O)NCCOC(=O)Nc2sc(=S)n(C)c2C)cc1 | 6% | -10% | -14%[38.3 µM] | 56µM* | -9%[46.1 µM] | -7%
CC1CCC2(CC1)NC(=S)N(C(C)(C)C)N2 (stereo unspecified) | ? | -10% | . | 35µM* | -21% | 0%
Cc1occc1C(=O)NCCCCc1ccccc1 | 1% | -6% | 47%[38.3 µM] | 18µM* | -19%[46.1 µM] | -2%
CCN1/C(=C/c2ccc3cc(C)cc(C)c3[n+]2CC)Sc2cc(C)ccc21 | ? | -28% | 11µM* | 10µM* | -40% | 16µM*
O=C(COc1ccc2ccccc2c1Br)NNC(=O)Nc1ccccc1 | 6% | 12% | 11µM* | 13% | ? | 0%
CC(C)C(=O)NC(c1ccccc1)c1cc([N+](=O)[O-])c2cccnc2c1O (stereo unspecified) | ? | -6% | -6% | -17% | -10% | -3%
O=C(Nc1ccc(-c2nc3ccccc3s2)c(O)c1)c1ccc(Br)cc1 | . | -7% | . | . | . | -2%
CCOc1ccc(/C=C/C2=Cc3c(sc(NC(=O)CSc4n[nH]c(N)n4)c3C#N)C(C)(C)C2)cc1 | -2% | -3% | -4%[38.3 µM] | 40µM* | -21%[46.1 µM] | 10%
C=C(C)Cn1c(SCC(=O)N/N=C/c2ccccc2)nc2ccccc2c1=O | 2% | -2% | 13% | 79µM* | -33% | -1%
O=C(Cn1cnc2c(nnn2Cc2ccccc2F)c1=O)NCc1ccco1 | 6% | -36% | -9%[38.3 µM] | 89µM* | -5%[46.1 µM] | 4%
CCN1C(=O)N[C@@H](c2cccc(F)c2)C(C(C)=O)=C1C | 13%[11.4 µM] | . | 3% | 7% | . | .
SMILES | KDM4E inh | GCN5L2 inh | IMPase Li inh | Sfp PPTase inh | NPSR antag | Epigenetic reg
CCCCC/C=C\C/C=C\C/C=C\CCCCC(=O)NCCCC(=O)O | -1% | . | -3% | 26% | . | 0%
C=CCn1c(CNC(=O)c2ccco2)nnc1SCC(=O)c1ccccc1 | 2% | -2% | -13% | 45µM* | 14% | 4%
CN(C)/C=N/c1c(C#N)cnn1-c1ccc(F)c(Cl)c1 | . | -12% | . | 3% | . | .
CCCCc1nc2c(c3c1C[C@H](C)OC3)CN(C(=O)NCCc1c[nH]c3ccccc13)CC2 | 2%[11.4 µM] | . | -7% | 3% | . | .
O=C(NNC(=S)Nc1ccccc1)C1CC1 | 9% | -15% | -1%[38.3 µM] | -8% | -2%[46.1 µM] | -1%
Cc1nn2c(=O)cc(COC(=O)c3ccc(NC(=O)c4ccc(C(C)(C)C)cc4)cc3)nc2s1 | . | 2% | . | . | . | 4%
Cc1cc2nc3c(=O)[nH]c(=O)nc-3n(CC(O)C(O)C(O)COP(=O)(O)O)c2cc1C (stereo unspecified) | . | ? | -3% | -11% | . | 5%
Nc1nc2cc(S(=O)(=O)NC3=NCCCCC3)ccc2s1 | -12% | -13% | . | ? | 16% | -3%
CCCCNC(=S)NCC(c1ccccc1)c1c[nH]c2ccccc12 (stereo unspecified) | . | -12% | . | 17% | . | .
NS(=O)(=O)c1ccc(NC(=S)NCc2cccc(Cl)c2)cc1 | -22% | 1% | . | 11% | -14%[46.1 µM] | 1%
Cc1c(Cl)cccc1NC(=O)CSc1nc(=O)n(Cc2ccccn2)c2c1CCC2 | . | -12% | . | . | . | 6%
COCCn1c(SCCN2CCOCC2)nc2c1c(=O)[nH]c(=O)n2C | -11% | 2% | -3%[38.3 µM] | 13µM* | 1%[46.1 µM] | -2%
CN(C)c1ccc(CNCCC(Cc2ccccc2)c2ccco2)cc1 (stereo unspecified) | -6% | -16% | . | 45µM* | ? | -7%
O=C(O)c1cc(N2N=C(C(F)(F)F)/C(=C/C=C/c3ccco3)C2=O)ccc1Cl | 3% | 7.9µM* | -6% | 22µM* | ? | -1%
CC(C)(C)Nc1oc(-c2ccccc2)nc1-c1cccc2ccccc12 | -8% | . | 10% | 2% | . | -1%
CCCCC/C=C\C\C=C/C=C/C=C/[C@@H](SC[C@H](N)C(=O)O)[C@@H](O)CCCC(=O)O | . | 5% | -13% | 12% | . | 1%
CCc1nc(N2CCCC(C)C2)c2oc3ccccc3c2n1 (stereo unspecified) | ? | 2% | . | 45µM* | ? | -2%
COc1ccccc1Oc1c(NS(=O)(=O)c2ccc(C(C)(C)C)cc2)nc(-c2ncccn2)nc1OCCO | . | 1% | . | 56µM* | . | .
